Results from ChEMBL document CHEMBL4513216, “Probing the Open Global Health Chemical Diversity Library for Multistage-Active Starting Points for Next-Generation Antimalarials” (ACS Infect Dis, 2020).
Out of some 68,000 compounds screened, about 2,700 (4%) showed an effect of 50% or more. The sample as a whole holds a higher share of strong results than the screen did.

test system: Plasmodium berghei; experiment: Screen against P. berghei liver stage (PbLuc), transformed with Luciferase, at 2uM; type: functional, HepG2; conditions: tested at 2 uM

Row | Compound | INHIBITION [%]
1 | CCc1nccn1CCC(=O)N1CCN(c2ccccc2C)CC1C (centres undefined) | -12.03
2 | Cc1[nH]c2c(C)ccc(C)c2c1CC(=O)NCCCNc1cccnc1 | -10.38
3 | Cc1nc(N)cc(C2CCN2CCC(N)=O)n1 (centres undefined) | 11.32
4 | Cc1nc(-c2cnn(C)c2)sc1C(=O)NCc1cccc(CN(C)C)c1 | -6.4
5 | COc1ccccc1CN1C[C@@H](F)[C@@H](OCc2nc3cnccc3[nH]2)C1 | 14.89
6 | CCCC(NC(=O)c1cc(C2CC2)[nH]n1)c1nnc2ccccn12 (centres undefined) | 19.42
7 | Cc1cc(CN2CCC(c3cc(Cc4ccccc4)n[nH]3)CC2)[nH]n1 | -3.32
8 | CCc1noc(CNC2CCCN(Cc3noc(C4CC4)n3)C2)n1 (centres undefined) | 30.29
9 | O=c1c2cc3c(cc2nnn1Cc1ccccc1Cl)OCCO3 | -15.25
10 | CN(Cc1cccc(C(N)=O)c1)CC1CCCN1c1cccnn1 (centres undefined) | 15.67
11 | CC(NC(=O)NCCCn1cccn1)c1cccnc1 (centres undefined) | -8.05
12 | O=C(c1cnccn1)N1C[C@@H]2OCC(=O)N(CC3CCCCC3)[C@@H]2C1 | -26.14
13 | CCc1c(C)noc1-c1cnc(NC2CC2)nc1-c1cnc(C)cn1 | 26.93
14 | CC(C)CNC(=O)Nc1ccc(CN2CCOC2=O)cc1 | -15.92
15 | FC(F)(F)c1nc(NC2CCCCC2)c2ccccc2n1 | 52.43
16 | Cc1c(C(=O)N[C@@H]2CC[C@@H](N3CCCC3)[C@@H]2O)[nH]c2ccc(F)cc12 | 30.96
17 | Cc1ccc(CN2CCNC(C(=O)NC3CC3)C2)cc1C (centres undefined) | 2.6
18 | COC(=O)c1cccc2nc([C@H]3CCN(CC(C)C)C3)oc12 | 53.46
19 | NCC(c1ccc(Cl)cc1)N1CCc2sccc2C1 (centres undefined) | -5.59
20 | Clc1ccccc1OCCc1cc(C2CCNC2)n[nH]1 (centres undefined) | 16.14
21 | Cc1nc(CCN)cc(N2CCC(O)(c3ccccc3)C2)n1 (centres undefined) | 23.18
22 | Cc1nc(C)n(CC2CCCN(Cc3nc(C4CC4)no3)C2)n1 (centres undefined) | -38.96
23 | CN(C)C(C(=O)N1CCC(CCO)CC1)c1ccccc1F (centres undefined) | 57.34

Row | Compound | INHIBITION [%]
24 | CCOc1ncccc1C(=O)N1CCCCC1c1nccs1 (centres undefined) | 67.59
25 | CC(C)Nc1ncc(-c2csc(NC(=O)C[C@H]3COCCN3)n2)cn1 | 22.1
26 | O=C(NCc1cc[nH]n1)N1CCN(c2ncccn2)CC1 | -23.42
27 | CCN(CC)S(=O)(=O)N(C)Cc1ccc2c(c1)OCCO2 | 8.06
28 | COCC1CN(C(=O)Nc2cc(Cl)cc(Cl)c2)CCO1 (centres undefined) | 13.12
29 | CSc1nccc(N2CCN(C)C3(CCC(=O)N(CC4CC4)CC3)C2)n1 (centres undefined) | 55.4
30 | FC(F)(F)C1CCc2nnc(CNCc3cccs3)n2C1 (centres undefined) | 58.98
31 | Nc1cc2c(nn1)CCN(C(=O)c1csc(-c3ccccc3)n1)C2 | 29.13
32 | CN(C)C(=O)[C@H]1C[C@H]2CN(CCc3ccccc3)C[C@@H]1O2 | 28.38
33 | Cc1cnc(CN(C)C2CCN(CC(=O)Nc3c(C)n[nH]c3C)C2)o1 (centres undefined) | 36.65
34 | Cc1n[nH]c(C2CN(C(=O)c3ccc4c(c3)CCCC4)CCO2)n1 (centres undefined) | -1.87
35 | COCCOC1CCN(C(=O)NCc2coc3ccccc23)CC1 | 40.88
36 | c1ncn(CC2CCCN(Cc3nc(C4CC4)no3)C2)n1 (centres undefined) | -8.84
37 | COCCn1/c(=N\C(=O)CN(C)S(C)(=O)=O)sc2cc(Cl)ccc21 | 52.05
38 | Cc1cn2nc(N3CCCC3C(=O)N3CCSCC3)sc2n1 (centres undefined) | 55.36
39 | COCC1CN(CC2CC2)Cc2nn(CC3CC3)cc21 (centres undefined) | 11.34
40 | O=C(N1CCc2ccccc2CC1)C1(O)Cc2ccccc2C1 | 32.93
41 | CCN1CCC(CC(=O)NCC(O)c2cccc(OC)c2)CC1 (centres undefined) | 50.32
42 | CCNC(=O)CCC(=O)NC1(c2cccc(C(F)(F)F)c2)CCC1 | 18.85
43 | CCO[C@H]1CCN(S(=O)(=O)c2cn(C)cn2)[C@H]1Cc1ccccc1 | -40.45
44 | Cc1ccsc1C(=O)NC1CCS(=O)(=O)c2ccccc21 (centres undefined) | -15.77
45 | Cc1nc(N2CCCC2)nc2c1CCN(C(=O)CC1CCCC1)CC2 | 1.33
46 | CN1CCCC(N2CCN(c3cc(C(F)(F)F)ccn3)CC2)C1 (centres undefined) | -3.43

Row | Compound | INHIBITION [%]
47 | COc1ccc(OCc2cc(C(=O)N3C[C@@H](C)O[C@@H](C)C3)n[nH]2)c(Cl)c1 | 21.29
48 | CNC(=O)CC1CCN(C(=O)NCC2(c3ccccc3F)CC2)CC1 | -23.23
49 | O=C(CCOCC(F)(F)F)N1CCCC(n2ccnc2)C1 (centres undefined) | 2.21
50 | Nc1nccc(C2CCN(CCO)C2)n1 (centres undefined) | 19.86
51 | CCC1CN(Cc2cccc(C(=O)N(C)C)c2)CCN1CCOC (centres undefined) | 2.77
52 | COC[C@H]1CC[C@H]2[C@H](CCN2C(=O)c2ccncc2F)O1 | 39.51
53 | COCC(NC(=O)c1ccco1)c1cccc(C(F)(F)F)c1 (centres undefined) | 39.45
54 | O=C1CCCc2[nH]c(=O)c(C(=O)N(CC3CCCCC3)C3CC3)cc21 | 67.44
55 | CC(C)NC(=O)N1CCC2(CC(C(=O)NCc3cccnc3)=NO2)C1 (centres undefined) | -7.01
56 | COCCCNC(=O)c1cc(-c2cnc(N(C)C)nc2)cn1CC1CC1 | 58.6
57 | Cc1nc(C)n(CC2CN(CCc3ccncc3)CCO2)n1 (centres undefined) | 70.27
58 | CC(C)Oc1ccc(C(=O)N2CCCC2c2cnn(C)c2)cn1 (centres undefined) | 15.13
59 | COCCOC(=O)N1CCC(c2nccn2CC2CC2)CC1 | -1.87
60 | CN(C)c1cc2c(nn1)CCN(C(=O)c1cc3c(s1)CCOC3)C2 | 56.05
61 | CC(C)Oc1cccc(C(O)CNC(=O)CCc2ccncc2)c1 (centres undefined) | -32.28
62 | O=C(NCCCN1CCOCC1)c1ccc(-n2ccc3ccccc32)s1 | 28.31
63 | N#CCCNC(=O)CSc1ccc(F)cc1F | 21.22
64 | Cn1cncc1-c1nnc([C@H]2CCN(CC(C)(C)C)C2)o1 | -23.78
65 | CNc1cc(C2CCCNC2)nc(C)n1 (centres undefined) | -23.54
66 | CN(C)CCNC(=O)c1ccccc1NC(=O)c1cc(Cl)ccc1Cl | 13.39
67 | Cc1nc(CN2C[C@@H]3CN(C(=O)C4(C#N)CC4)C[C@@H]3C2=O)cs1 | 25.5
68 | Cc1cc(NC(=O)CN2CCn3c(nnc3C3CC3)C2)on1 | 17.12
69 | CN(C(=O)CCC(F)(F)F)c1cccc2ncccc12 | 59.67
